# Biological target: PEG-3 (UniProt Q6IN02)
# Test: inhibition of PEG-3 promoter-driven reporter – cell-based, HeLa, luciferase, CREF/GAPDH counter-screen panel, dose response (AID 624167)
# Settings: CREF/GAPDH counter-screens; HeLa PEG-Prom luciferase reporter, overnight, run 1, dose range 1, at 100 µM (top of the series) unless noted
# Chain of PEG-3 (Q6IN02 whole entry, looked up): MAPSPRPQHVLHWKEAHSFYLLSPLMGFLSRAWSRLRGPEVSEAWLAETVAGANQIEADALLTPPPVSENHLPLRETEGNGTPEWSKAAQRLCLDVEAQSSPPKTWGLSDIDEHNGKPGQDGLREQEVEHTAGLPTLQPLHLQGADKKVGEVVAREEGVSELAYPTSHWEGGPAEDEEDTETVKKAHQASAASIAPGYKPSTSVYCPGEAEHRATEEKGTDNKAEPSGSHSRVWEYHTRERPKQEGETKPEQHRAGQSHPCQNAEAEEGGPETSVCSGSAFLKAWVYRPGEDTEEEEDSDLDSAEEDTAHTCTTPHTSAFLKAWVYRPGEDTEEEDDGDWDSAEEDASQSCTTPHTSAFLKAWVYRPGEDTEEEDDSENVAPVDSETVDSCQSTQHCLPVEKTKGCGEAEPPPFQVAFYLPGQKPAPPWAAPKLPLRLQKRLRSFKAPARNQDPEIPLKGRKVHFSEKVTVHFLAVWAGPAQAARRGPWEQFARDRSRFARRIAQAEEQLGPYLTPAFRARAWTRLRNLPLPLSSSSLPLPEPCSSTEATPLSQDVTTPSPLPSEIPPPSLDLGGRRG
row,SMILES,inhibition [%]
1,COc1ccc(NC(=O)c2cc(-c3ccccn3)nc3ccccc23)cc1S(=O)(=O)N(C)C,56.4
2,CCOc1ccc2nc(NC(=O)c3ccccn3)sc2c1,88
3,Cc1c(C)c2ccc(OCC(=O)Nc3ccccn3)c(C)c2oc1=O,99.2
4,N=c1n(CC(=O)c2ccc([N+](=O)[O-])cc2)c2ccccc2n1Cc1ccc(Cl)cc1,99.6
5,CCCOc1ccc2cc(-c3ccccn3)c(=O)oc2c1,93.5
6,Cc1nc(SCC(=O)Nc2nc3ccccc3s2)c(C#N)c(C)c1C,95.4
7,O=C(Nc1ccccc1C(=O)Nc1nnc(C(F)(F)F)s1)c1ccccc1,93
8,CCCC(=O)NC(c1ccc(OC)cc1)c1ccc2cccnc2c1O (centres undefined),66.6
9,Cc1cc(N2CCN(C)CC2)ccc1NC(=O)c1c2c(nc3ccccc13)CCN(Cc1ccccc1)C2,101
10,O=[N+]([O-])c1ccc(S(=O)(=O)c2ccccc2)nc1,99.3
11,Cc1cc(C)c(C)c(S(=O)(=O)N2CCN(C(=O)c3cc(=O)[nH]c4ccccc34)CC2)c1C,82.1
12,O=C(NCCc1ccccc1)c1ccc2c(c1)OCO2,86.2
13,O=C(NCCc1ccccc1)c1ccc2c(c1)OCCCO2,101
14,NC1=C(Br)C(=O)c2ncccc2C1=O,99.1
15,CCOc1ccc(NC(=O)Nc2cccc(C(=O)O)c2)cc1,98
16,CCC(=O)NC(c1cccs1)c1cc(Cl)c2cccnc2c1O (centres undefined),100
17,COc1ccc(C(=O)Nc2nc3ccccc3s2)c(OC)c1,101
18,CCCCC(=O)NC(c1ccccc1OC)c1ccc2cccnc2c1O (centres undefined),67.7
19,Cc1ccc(-c2nc(-c3ccccn3)no2)cc1Cl,102
20,COc1ccc(-c2cc3nc(C)n(N)c(=O)c3s2)cc1,99.2

row,SMILES,inhibition [%]
1,O=C(Nc1ccc(Cc2ccncc2)cc1)c1ccc([N+](=O)[O-])o1,99.1
2,COc1ccc2c(c1)sc1nc(-c3ccccc3)cn12,100
3,COc1ccc(/C=C2\SC(=S)N(CCCC(=O)NNC(=O)c3ccccc3O)C2=O)cc1,89.6
4,COC(=O)C1C=CC(OC2OC(COC(C)=O)C(OC(C)=O)C(OC(C)=O)C2OC(C)=O)n2c(=O)n(-c3ccccc3)c(=O)n21 (centres undefined),99.8
5,O=C(O)c1ccc(N/N=C/c2ccc(OC(=O)c3cccc(Cl)c3)cc2)cc1,101
6,Brc1ccc(N=Nc2ccc3ccccc3n2)cc1,93.5
7,CCSc1nc2ccccc2n1C(=O)/C=C\c1ccc(OC)c(OC)c1,99.4
8,CC(C)Cc1ccc(C(C)C(N)=NCCc2ccccc2)cc1 (centres undefined),97.4
9,O=c1c2ccccc2cnn1-c1nc2ccccc2[nH]1,98.4
10,Brc1ccc(N/N=C(/N=Nc2nn[nH]n2)c2ccccc2)cc1,100
11,Cc1c([N+](=O)[O-])cc(N2C(=O)C=CC2=O)cc1[N+](=O)[O-],102
12,COC1CC(C)C(OC)c2cc(O)cc(c2O)NC(=O)C(C)=CC=CC(C)C(OC(N)=O)C(C)=CC(C)C1OC (centres undefined),94
13,COC(=O)c1c(N)sc(C(=O)NCCc2ccccc2)c1C,101
14,CN=c1scc(-c2cccs2)n1/N=C/c1ccccc1O,93.6
15,Cc1nn(-c2nc3ccccc3[nH]2)c(=O)c2ccccc12,97.5
16,Cc1ccsc1/C=N/Nc1cccc(C(=O)O)c1,98.1
17,CC(=O)c1sc2c(c1OC(=O)c1ccc(Cl)cc1Cl)c(=O)n(-c1ccccc1)c(=S)n2-c1ccccc1,82.6
18,CN(C)c1ccc(/C=C/c2nc3ccccc3s2)cc1,94.8
19,CC(=O)N1CCCC(c2cc(C(=O)Nc3ccccc3)no2)C1 (centres undefined),100
